Results published in PubChem BioAssay AID2284140 (EPA ToxCast).
The source made the active and inactive calls. How the source made its calls: active means hit-call score of the fitted dose curve at least 0.9, where 1 is the maximum; inactive means score below 0.9.

target: Tyrosine-protein kinase SYK (Homo sapiens) (UniProt P43405); test: ERF_FR_ENZ_hSYK: Eurofins (ERF) Enzymatic Radiometric [Km ATP] KinaseProfiler LeadHunter Assay for human Syk Tyrosine Kinase
Description: ERF_FR_ENZ_hSYK is a biochemical, single-readout assay that uses extracted gene-proteins in a cell-free assay. Measurements were taken 0.5 hour after chemical dosing in a 96-well plate. See Syk Human TK Kinase Enzymatic LANCE Assay [Km ATP], Cerep.ERF_FR_ENZ_hSYK is an assay component calculated from the ERF_FR_ENZ_hSYK assay. It is designed to measure enzyme activity using a type of enzyme reporter as detected by fluorescence intensity with LANCE technology.Data from the assay component ERF_FR_ENZ_hSYK was analyzed at the assay endpoint, ERF_FR_ENZ_hSYK, in the positive analysis fitting direction relative to DMSO as the negative control and baseline of activity. Using a type of enzyme reporter, loss-of-signal activity can be used to understand changes in enzymatic activity as they relate to gene SYK. To generalize the intended target to other relatable targets, this assay endpoint is annotated to the kinase intended target family, where the subfamily is spleen tyrosine kinase.
Syk (h) is incubated with 50 mM Tris pH 7.5, 0.1 mM EGTA, 0.1 mM Na3VO4, 0.1% […], 0.1 mg/ mL poly(Glu, Tyr) 4:1, 10 mM MgAcetate and [gamma-33P]-ATP (specific activity and concentration as required). The reaction is initiated by the addition of the Mg/ATP mix. After incubation for 40 minutes at room temperature, the reaction is stopped by the addition of phosphoric acid to a concentration of 0.5%. […]

Compound	outcome
O=C(/C=C/c1ccc(O)cc1)CC(=O)/C=C/c1ccc(O)cc1	inactive
